Reference: PubChem BioAssay (NCATS)
“And” between values parts separate entries of the source, which are not always exact repeats. Identical values can stand only once. Results filed as inconclusive are left out. Entries that show only a call come without a potency. Where a structure was tested more than once in an assay, its records may differ in their call. The source made the active and inactive calls. Unless noted, calls follow the shape of the dose curve; as a rule, active = well fitted curve in the direction sought with a large enough effect; inconclusive = small, poorly fitted or top-dose-only effect, or another doubt; inactive = no such curve, though single readings can be large; an effect the other way counts as inactive or inconclusive.

Columns and labels:
[1] = target: Thioredoxin reductase 1, cytoplasmic (Rattus norvegicus) (UniProt O89049); assay: qHTS Assay for Substrates of Mammalian Selenoprotein Thioredoxin Reductase 1 (TrxR1) (AID 488772);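 also: NADPH fluorescence in the first read after selenite addition and not the 8 min delta; series mostly up to about 57 µM; a drop in NADPH fluorescence below the no-compound background marks a TrxR1 substrate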
Thioredoxin reductase 1, cytoplasmic (Rattus norvegicus), sequence (O89049 whole entry, looked up): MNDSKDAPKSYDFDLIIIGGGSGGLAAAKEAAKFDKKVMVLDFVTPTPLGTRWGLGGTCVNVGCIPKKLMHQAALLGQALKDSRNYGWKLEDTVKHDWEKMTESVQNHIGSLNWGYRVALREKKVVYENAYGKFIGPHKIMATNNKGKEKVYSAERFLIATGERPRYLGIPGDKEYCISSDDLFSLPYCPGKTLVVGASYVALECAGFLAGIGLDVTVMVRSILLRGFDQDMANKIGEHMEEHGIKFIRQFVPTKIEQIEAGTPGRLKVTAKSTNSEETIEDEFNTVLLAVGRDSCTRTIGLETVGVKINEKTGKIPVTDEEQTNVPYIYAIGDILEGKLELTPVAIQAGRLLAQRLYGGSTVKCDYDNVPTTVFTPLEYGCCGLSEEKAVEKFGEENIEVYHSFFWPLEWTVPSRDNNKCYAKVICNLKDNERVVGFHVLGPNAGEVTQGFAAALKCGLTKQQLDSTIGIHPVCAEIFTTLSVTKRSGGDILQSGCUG
Outline: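 Quantitative HTS in Tris-HCl buffer at pH 7.5 with EDTA and Tween-20, using rat TrxR1, 400 uM NADPH and 400 uM selenite (final). A fall in initial NADPH fluorescence relative to background marked substrate behaviour.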

[2] = target: Flap endonuclease 1 (Homo sapiens) (UniProt P39748); assay: qHTS Validation Assay for the Inhibitors of Human Flap endonuclease 1 (FEN1) (AID 488816)
Flap endonuclease 1 (Homo sapiens), sequence (P39748 whole entry, looked up): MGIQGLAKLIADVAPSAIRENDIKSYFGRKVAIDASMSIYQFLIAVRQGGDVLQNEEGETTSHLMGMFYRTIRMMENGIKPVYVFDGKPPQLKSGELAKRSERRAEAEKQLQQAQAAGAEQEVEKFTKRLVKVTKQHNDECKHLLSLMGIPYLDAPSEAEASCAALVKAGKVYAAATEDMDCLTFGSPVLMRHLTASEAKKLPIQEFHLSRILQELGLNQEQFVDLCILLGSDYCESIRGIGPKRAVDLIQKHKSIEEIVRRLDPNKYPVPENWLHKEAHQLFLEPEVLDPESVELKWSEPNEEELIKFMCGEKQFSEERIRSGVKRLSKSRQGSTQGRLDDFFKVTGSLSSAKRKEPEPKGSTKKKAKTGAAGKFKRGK
Outline: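 Readings taken at 0 and 15 min after starting the reaction with 50 nM (final) substrate supplied the signal. Compounds had first sat with 10 nM FEN1 reagent for 15 min at room temperature. Values come from Hill-equation concentration-response fits.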

[3] = target: Chromobox protein homolog 1 (Homo sapiens) (UniProt P83916); assay: qHTS Validation Assay for Inhibitors of HP1-beta Chromodomain Interactions with Methylated Histone Tails (AID 488953); also: nearly all actives have a fitted effect of over 50% in size; also: potency is read from the fitted curve at half-maximal effect
Chromobox protein homolog 1 (Homo sapiens), sequence (P83916 whole entry, looked up): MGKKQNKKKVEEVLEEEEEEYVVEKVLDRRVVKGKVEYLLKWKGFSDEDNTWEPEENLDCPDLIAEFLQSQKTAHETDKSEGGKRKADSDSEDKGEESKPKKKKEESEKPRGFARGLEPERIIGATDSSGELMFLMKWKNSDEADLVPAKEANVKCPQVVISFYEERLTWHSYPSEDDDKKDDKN
Outline: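 Measured as loss of AlphaScreen luminescence from streptavidin donor and nickel acceptor beads (10 ug/mL final) bridging HP1-beta and biotin-H3(1-18)K9me3, each 50 nM. Compounds met the preassembled complex for 30 min at RT.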

[4] = target: D(1A) dopamine receptor (Homo sapiens) (UniProt P21728); assay: HTS Assay for Allosteric Agonists of the Human D1 Dopamine Receptor: Primary Screen for Agonists (AID 488981); also: potency is read from the fitted curve at half-maximal effect
D(1A) dopamine receptor (Homo sapiens), sequence (P21728 whole entry, looked up): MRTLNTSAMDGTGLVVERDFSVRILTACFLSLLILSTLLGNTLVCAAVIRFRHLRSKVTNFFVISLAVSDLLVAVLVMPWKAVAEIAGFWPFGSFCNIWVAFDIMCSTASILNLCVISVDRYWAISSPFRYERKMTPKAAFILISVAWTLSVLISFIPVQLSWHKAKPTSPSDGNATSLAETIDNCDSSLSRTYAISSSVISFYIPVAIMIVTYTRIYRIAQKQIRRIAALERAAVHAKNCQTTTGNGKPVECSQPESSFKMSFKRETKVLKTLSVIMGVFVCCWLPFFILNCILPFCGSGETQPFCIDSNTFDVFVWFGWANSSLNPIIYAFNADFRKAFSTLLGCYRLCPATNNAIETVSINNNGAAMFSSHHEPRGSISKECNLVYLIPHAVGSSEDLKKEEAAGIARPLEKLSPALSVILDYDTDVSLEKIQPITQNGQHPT
Outline: (§1)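 Calcium flux in an inducible, force-coupled HEK293 Trex D1 line (overnight at 30 C): agonist mode is the 180 s kinetic read after compound; potentiator mode is the following 180 s read after dopamine at EC20.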

[5] = target: D(1A) dopamine receptor (Homo sapiens) (UniProt P21728); assay: HTS Assay for Allosteric Agonists of the Human D1 Dopamine Receptor: Primary Screen for Potentiators (AID 488982)
Outline: as §1

[6] = target: D(1A) dopamine receptor (Homo sapiens) (UniProt P21728); assay: HTS Assay for Allosteric Agonists of the Human D1 Dopamine Receptor: Primary Screen for Antagonists (AID 488983);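 also: calcium flux response to an EC80 dopamine challenge measured with no-wash dye; nearly all actives have a fitted effect of over 65% in size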; also: potency is read from the fitted curve at half-maximal effect
Outline: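 Screening of inducible HEK293 T-REx D1 cells: compound first, EC80 dopamine 180 s later, each phase read kinetically for calcium over 180 s.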

[7] = Validation screen for small molecules that induce genotoxicity in human embryonic kidney (HEK293T) cells expressing luciferase-tagged ELG1 (AID 493106); also: potency is read from the fitted curve at half-maximal effect
Outline: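 Reporter-gene quantitative HTS in HEK293T cells carrying luciferase-tagged ELG1, whose level climbs under genotoxic stress. Compound exposure lasts 16 hr at 37 °C before luciferase detection.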

[8] = target: ATPase family AAA domain-containing protein 5 (Homo sapiens) (UniProt Q96QE3); assay: Validation screen for small molecules that inhibit ELG1-dependent DNA repair in human embryonic kidney (HEK293T) cells expressing luciferase-tagged ELG1 (AID 493107); also: nearly all actives have a fitted effect of over 70% in size; also: potency is read from the fitted curve at half-maximal effect
ATPase family AAA domain-containing protein 5 (Homo sapiens), sequence (Q96QE3 whole entry, looked up, the tested form may be a part): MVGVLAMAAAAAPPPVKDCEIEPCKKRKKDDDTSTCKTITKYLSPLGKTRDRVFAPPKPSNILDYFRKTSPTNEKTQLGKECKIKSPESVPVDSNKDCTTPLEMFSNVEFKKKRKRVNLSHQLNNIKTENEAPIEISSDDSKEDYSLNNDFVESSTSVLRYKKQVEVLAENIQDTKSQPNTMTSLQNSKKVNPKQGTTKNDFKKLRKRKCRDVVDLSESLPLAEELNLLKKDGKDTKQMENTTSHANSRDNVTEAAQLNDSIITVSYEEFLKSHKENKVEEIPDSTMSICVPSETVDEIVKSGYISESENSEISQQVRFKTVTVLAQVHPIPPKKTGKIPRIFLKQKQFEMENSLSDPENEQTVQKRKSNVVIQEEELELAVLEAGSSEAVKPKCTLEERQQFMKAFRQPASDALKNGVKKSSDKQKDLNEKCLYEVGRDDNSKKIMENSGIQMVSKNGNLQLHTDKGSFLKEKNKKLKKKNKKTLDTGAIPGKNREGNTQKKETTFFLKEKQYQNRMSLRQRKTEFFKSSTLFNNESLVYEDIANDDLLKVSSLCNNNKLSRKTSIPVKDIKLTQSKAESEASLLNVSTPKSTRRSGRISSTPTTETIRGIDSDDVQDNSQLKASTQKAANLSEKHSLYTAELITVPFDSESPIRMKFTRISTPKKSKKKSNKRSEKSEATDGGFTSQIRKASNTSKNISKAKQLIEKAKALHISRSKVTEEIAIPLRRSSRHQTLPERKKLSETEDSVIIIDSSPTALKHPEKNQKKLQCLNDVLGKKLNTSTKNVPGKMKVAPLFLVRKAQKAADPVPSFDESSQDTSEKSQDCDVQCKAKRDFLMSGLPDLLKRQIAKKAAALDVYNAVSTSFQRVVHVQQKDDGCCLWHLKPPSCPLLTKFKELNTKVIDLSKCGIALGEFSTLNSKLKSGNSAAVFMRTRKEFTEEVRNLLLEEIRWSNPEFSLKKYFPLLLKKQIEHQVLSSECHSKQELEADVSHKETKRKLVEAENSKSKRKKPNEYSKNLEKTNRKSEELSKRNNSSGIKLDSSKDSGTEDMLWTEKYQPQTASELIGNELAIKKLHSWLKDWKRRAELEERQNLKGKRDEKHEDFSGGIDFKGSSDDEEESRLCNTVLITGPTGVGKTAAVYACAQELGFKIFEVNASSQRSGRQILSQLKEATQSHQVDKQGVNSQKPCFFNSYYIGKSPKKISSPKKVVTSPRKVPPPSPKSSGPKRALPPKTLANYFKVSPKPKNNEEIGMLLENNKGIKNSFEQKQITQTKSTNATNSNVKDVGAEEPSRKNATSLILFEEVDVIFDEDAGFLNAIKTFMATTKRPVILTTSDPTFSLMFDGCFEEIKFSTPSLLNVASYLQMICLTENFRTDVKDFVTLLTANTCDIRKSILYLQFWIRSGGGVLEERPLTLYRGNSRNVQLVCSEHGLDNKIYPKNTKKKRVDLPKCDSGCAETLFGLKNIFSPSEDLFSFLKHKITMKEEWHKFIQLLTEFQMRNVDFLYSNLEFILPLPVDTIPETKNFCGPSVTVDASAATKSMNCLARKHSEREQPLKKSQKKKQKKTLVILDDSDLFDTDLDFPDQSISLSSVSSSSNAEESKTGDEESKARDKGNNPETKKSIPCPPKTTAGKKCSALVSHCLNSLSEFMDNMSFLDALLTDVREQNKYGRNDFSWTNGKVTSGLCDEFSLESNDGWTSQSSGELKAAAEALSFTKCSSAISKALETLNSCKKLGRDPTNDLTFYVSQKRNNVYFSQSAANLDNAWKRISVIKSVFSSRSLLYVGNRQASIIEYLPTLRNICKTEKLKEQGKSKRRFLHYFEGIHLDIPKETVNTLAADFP
Outline: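 Quantitative HTS in HEK293T cells carrying luciferase-tagged ELG1, stimulated with 5-fluorouridine alongside compound for 16 hr. Loss of luciferase signal marks inhibition of ELG1 response.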

[9] = qHTS for Inhibitors of Cell Surface uPA Generation: Validation Assay (AID 493164);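 also: RAW 264.7 macrophage cells exposed to compound for 18 h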
Outline: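 RAW 264.7, 4000 cells/well, o/n plating; cpd 7-pt 1:5 dilution 2.45 nM–38.3 uM final; 18 h, 37 C/5% CO2; ATP-Lite, 5 s luminescence exposure.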

[10] = target: Thioredoxin reductase 1, cytoplasmic (Rattus norvegicus) (UniProt O89049); assay: qHTS Assay for Inhibitors of Mammalian Selenoprotein Thioredoxin Reductase 1 (TrxR1) (AID 488773); conditions: Potency: inhibition;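 also: drop in NADPH fluorescence over an 8 min run after selenite addition; series mostly up to about 57 µM; nearly all actives have a fitted effect of over 40% in size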
Outline: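 Steps: enzyme (90 nM) plus NADPH (400 uM final), 5 min at ~22 deg C; compound added, 15 min; selenite (400 uM final) added; fluorescence followed for 8 min. Concentration-response curves derived from the normalized delta values.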

[11] = target: Methanococcus maripaludis chaperonin (MmCpn) (UniProt Q6LX38); assay: High-Throughput Screening for Modulators of Cytosolic Chaperonin Activity: MmCpn Primary Screen (AID 488978);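 also: 50 nM MmCpn enzyme hydrolysing 30 µM ATP at 37 °C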
Outline: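 ATPase activity of 50 nM MmCpn was assayed with 30 uM ATP, 10 minutes at 37C, after a 5 min compound preincubation at room temperature. ADP production was read as HTRF emission at 590 and 665 nm.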

[12] = Nrf2 qHTS screen for inhibitors: Validation (AID 493153; active = well fitted inhibition curve with a large enough effect in the main read-out, with a control signal flat, not every such curve was filed as active; also: potency is read from the fitted curve at half-maximal effect); conditions: Potency: luciferase luminescence; viability change: measured here: cytotoxicity max response
Outline: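 Dose-response validation uses reporter A549 cells with firefly luciferase under an antioxidant response element. Compounds stay on cells 18-24 h at 37°C, and luminescence indicates Nrf2-driven transcription.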

[13] = target: M-phase phosphoprotein 8 (Homo sapiens) (UniProt Q99549); assay: qHTS Validation Assay for Inhibitors for MPP8 Chromodomain Interactions with Methylated Histone Tails (AID 488949); also: nearly all actives have a fitted effect of over 55% in size; also: potency is read from the fitted curve at half-maximal effect
Outline: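 AlphaScreen proximity signal from streptavidin donor and Ni-chelate acceptor beads (10 ug/mL each) reported binding of MPP8 to trimethyl-K9 H3(1-18) peptide, both at 50 nM. The complex formed 30 min before a 30 min compound exposure at room temperature, in PBS pH 7.4.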

[14] = target: Transient receptor potential cation channel subfamily V member 1 (Homo sapiens) (UniProt Q8NER1); assay: HTS Assay for Compounds that Act as Enhancers of the Vanilloid Receptor 1 (AID 488979)
Outline: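 Calcium influx kinetics via Fluo-8 (480/520 nm) in TRPV1-expressing cells, 2000/well cultured overnight at 35.5C. Compound-alone read 3 min (agonist phase), followed by EC20 capsaicin challenge for 2 min (enhancer phase).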

[15] = target: Thyrotropin receptor (Homo sapiens) (UniProt P16473); assay: qHTS Assay for Antagonists of the Thyroid Stimulating Hormone Receptor (AID 488980); also: series mostly up to about 58 µM
Thyrotropin receptor (Homo sapiens), sequence (P16473 whole entry, looked up): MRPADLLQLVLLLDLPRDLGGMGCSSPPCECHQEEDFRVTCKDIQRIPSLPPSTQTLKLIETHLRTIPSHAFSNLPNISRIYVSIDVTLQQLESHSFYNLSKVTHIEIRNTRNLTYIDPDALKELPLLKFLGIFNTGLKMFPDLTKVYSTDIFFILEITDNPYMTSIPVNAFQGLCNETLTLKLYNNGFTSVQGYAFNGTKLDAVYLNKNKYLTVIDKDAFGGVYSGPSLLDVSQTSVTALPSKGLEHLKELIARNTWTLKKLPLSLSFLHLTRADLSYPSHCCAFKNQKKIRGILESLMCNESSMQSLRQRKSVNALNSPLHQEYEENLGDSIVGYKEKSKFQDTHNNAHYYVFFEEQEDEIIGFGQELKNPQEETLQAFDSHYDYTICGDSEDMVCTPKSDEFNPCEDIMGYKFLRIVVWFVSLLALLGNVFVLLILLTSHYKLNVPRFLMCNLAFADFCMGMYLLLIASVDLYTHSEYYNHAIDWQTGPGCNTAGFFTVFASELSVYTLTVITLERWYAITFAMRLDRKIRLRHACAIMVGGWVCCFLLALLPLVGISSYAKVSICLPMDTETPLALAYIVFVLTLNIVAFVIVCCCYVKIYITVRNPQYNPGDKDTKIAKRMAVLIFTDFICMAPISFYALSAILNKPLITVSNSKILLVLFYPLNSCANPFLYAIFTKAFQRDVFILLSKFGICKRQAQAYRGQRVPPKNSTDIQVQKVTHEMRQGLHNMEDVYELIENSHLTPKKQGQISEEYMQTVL
Outline: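 Inhibition of cAMP raised by EC80 TSH (4 nM final) was read by HTRF, with lysate cAMP competing against cAMP-d2 for cryptate antibody after 30 min at room temperature. The cells were transfected HEK293 held in phosphodiesterase inhibitor RO 20-1724 at 70 uM.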

[16] = target: Thyrotropin-releasing hormone receptor (Homo sapiens) (UniProt P34981); assay: qHTS for Small Molecule Agonists and Allosteric Enhancers of Human TRH Receptor: Validation Screen for Agonists (AID 493127;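 active = calcium activation more than 3 SD above the typical response in the agonist read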;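 also: intracellular calcium rise by fluo-8 fluorescence before TRH EC20 addition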); conditions: TRH receptor agonist cell assay; at 2 µM; stronger effect = higher value
Thyrotropin-releasing hormone receptor (Homo sapiens), sequence (P34981 whole entry, looked up): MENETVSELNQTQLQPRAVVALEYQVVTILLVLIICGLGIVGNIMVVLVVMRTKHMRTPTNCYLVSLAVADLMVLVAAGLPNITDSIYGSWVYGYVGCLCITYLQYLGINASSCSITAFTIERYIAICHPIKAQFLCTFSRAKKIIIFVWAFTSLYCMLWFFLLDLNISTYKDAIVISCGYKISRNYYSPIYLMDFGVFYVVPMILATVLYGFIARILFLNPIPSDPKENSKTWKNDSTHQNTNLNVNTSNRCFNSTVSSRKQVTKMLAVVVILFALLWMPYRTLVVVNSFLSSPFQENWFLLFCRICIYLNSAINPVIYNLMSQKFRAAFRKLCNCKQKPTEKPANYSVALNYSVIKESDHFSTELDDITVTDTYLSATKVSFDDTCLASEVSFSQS
Outline: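 Gq-coupled calcium mobilization in TRHR cells after compound addition, monitored kinetically with fluo-8 dye on an FDSS reader.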

[17] = target: Galactokinase (Homo sapiens) (UniProt P51570); assay: qHTS Validation Assay for Inhibitors of Human Galactokinase (GALK) (AID 493189)
Galactokinase (Homo sapiens), sequence (P51570 whole entry, looked up): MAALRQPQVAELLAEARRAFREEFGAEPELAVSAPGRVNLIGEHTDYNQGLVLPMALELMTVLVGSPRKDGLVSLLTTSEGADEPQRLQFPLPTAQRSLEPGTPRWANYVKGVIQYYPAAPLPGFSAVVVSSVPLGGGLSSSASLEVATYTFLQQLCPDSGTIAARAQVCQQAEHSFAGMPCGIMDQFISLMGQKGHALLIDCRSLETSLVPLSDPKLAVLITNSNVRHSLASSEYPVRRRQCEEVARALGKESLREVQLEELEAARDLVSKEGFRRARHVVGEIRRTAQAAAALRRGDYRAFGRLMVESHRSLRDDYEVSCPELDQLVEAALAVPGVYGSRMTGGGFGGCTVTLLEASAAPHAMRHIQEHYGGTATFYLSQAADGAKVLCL
Outline: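 Inhibition was measured as remaining ATP, detected by luciferase luminescence after a 1 h room-temperature reaction. Final conditions: 5 nM GALK, 100 uM galactose, 35 uM ATP, pH 8.0 HEPES buffer.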

[18] = Validation screen for small molecules that induce DNA re-replication in SW480 colon adenocarcinoma cells (AID 504364)
Outline: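 Cells are treated 48 hr with test compound, stained 40 min with Hoechst at 37 C, and scanned for nuclear fluorescence; compounds inducing re-replication increase nuclei with elevated intensity.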

[19] = target: ATP-dependent 6-phosphofructokinase (Trypanosoma brucei brucei) (UniProt O15648); assay: qHTS Assay to Find Inhibitors of T. brucei phosphofructokinase: hit validation (AID 492961);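 also: luminescence reports ADP formed as PFK phosphorylates fructose-6-phosphate with ATP; series mostly up to about 51 µM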
Outline: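 ADP-Glo luminescence read-out of ADP formed by 1.25 nM PFK from 0.1 mM ATP and 0.5 mM F6P (TEA pH 8.0, 45 min, RT). Compounds titrated; activity normalized to no-enzyme and full-enzyme controls.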

SMILES | Potency [1] | Potency [2] | Potency [3] | Potency [4] | Potency [5] | Potency [6] | Potency [7] | Potency [8] | outcome [9] | Potency [10] | outcome [11] | Potency [12] | viability change [12] | Potency [13] | outcome [14] | outcome [15] | activation [16] | Potency [17] | Potency [18] | outcome [19]
O=[N+]([O-])c1ccc(CSc2ncnc3c2ncn3[C@@H]2O[C@H](CO)[C@@H](O)[C@H]2O)cc1 | inactive | inactive | inactive | inactive | inactive | inactive | inactive | 0.0206 µM (active) | inactive |  |  |  |  |  |  |  |  |  |  | 
C[N+]1(C)C2CC(OC(=O)[C@H](CO)c3ccccc3)CC1C1OC12 (some centres not stated) | inactive |  |  | inactive |  | inactive | inactive | inactive | inactive | inactive | inactive | inactive | 3.14% and -2.67% |  |  |  |  |  |  | 
CN=c1nc(-c2ccccc2)n(-c2ccccc2)s1 | inactive | inactive | 12.6 µM (active) | inactive |  |  |  |  | inactive |  |  |  |  | 4.47 µM (active) | inactive | inactive | 13% (inactive) | inactive | inactive | 
O=C1/C(=C/c2ccsc2)CC/C1=C\c1cccs1 | inactive | inactive |  | inactive | inactive | inactive | 23.1 µM (active) | inactive | inactive |  | inactive | inactive | -8.76% | inactive |  |  |  |  |  | 
CN(C)CCCO[C@@H]1[C@H]2OC(C)(C)O[C@H]2O[C@@H]1[C@H](O)CO | inactive | inactive |  | inactive | inactive |  | inactive | inactive | inactive |  | inactive | inactive | 3.16% | inactive |  |  |  |  |  | 
CN(C)c1nc2c(Br)c(Br)c(Br)c(Br)c2[nH]1 | inactive | inactive |  | inactive | inactive | inactive | inactive | 1.46 µM (active) | inactive |  |  | 16.4 µM (active) | -13.2% | inactive | inactive | inactive | 5.88% (inactive) | inactive | inactive | 
CCCCCCCCCCCCCCCCCC(=O)NCC(COP(=O)([O-])OCC[N+](C)(C)C)OCC (configuration not stated) | inactive | inactive | inactive | 10 µM (active) |  | 12.6 µM (active) |  |  | inactive |  | inactive | inactive | 1.48% |  | inactive | inactive | 2.19% (inactive) | inactive |  | 
CC(C)CC(NP(=O)(O)O[C@@H]1O[C@@H](C)[C@H](O)[C@@H](O)[C@H]1O)C(=O)NC(Cc1c[nH]c2ccccc12)C(=O)O (some centres not stated) | inactive |  | inactive | inactive |  | inactive | inactive | inactive | inactive | inactive |  | inactive | -0.0491% |  |  |  |  |  |  | 
OC[C@H]1O[C@@H](n2cnc3c(Nc4ccccc4)ncnc32)[C@H](O)[C@@H]1O | inactive | inactive | 0.006 µM (active) | inactive | inactive | inactive | 9.2 µM (active) | inactive | inactive |  | inactive |  |  |  |  |  |  |  |  | 
CNC(=O)[C@H]1O[C@@H](n2cnc3c(NCc4cccc(I)c4)ncnc32)[C@H](O)[C@@H]1O | inactive | inactive |  | inactive | inactive | inactive |  |  | inactive |  |  |  |  | inactive |  |  |  |  |  | 
S=C(S)OC1CC2CC1C1CCCC21 (configuration not stated) | inactive | inactive | 39.8 µM (active) | inactive |  | inactive | inactive |  | inactive |  | inactive | inactive | 5.78% |  | inactive | inactive | 0.125% (inactive) | inactive | inactive | 
Brc1c(Br)c(Br)c2n[nH]nc2c1Br | inactive |  |  | inactive | inactive |  |  |  | inactive | inactive | inactive |  |  |  | inactive | inactive | 0.938% (inactive) | inactive | inactive | 
Nc1ncnc2c1ncn2[C@@H]1O[C@H](COP(=O)(O)CP(=O)(O)OP(=O)(O)O)[C@@H](O)[C@H]1O | inactive | inactive | inactive | inactive |  | inactive | inactive | inactive | inactive |  | inactive | inactive | -5.53% |  |  |  |  |  |  | 
CN1CCc2ccccc2Cc2[nH]c3ccccc3c2CC1 | inactive | inactive |  | inactive | inactive | 0.355 µM (active) | inactive |  | inactive |  |  | inactive | -10.2% | 50.1 µM (active) and inactive | inactive | inactive | 0.5% (inactive) | inactive | inactive | 
CC1OC1P(=O)(O)O (configuration not stated) |  |  |  |  |  |  |  |  |  |  |  |  |  |  |  |  |  |  |  | inactive
